High-throughput results: PubChem BioAssay, National Center for Advancing Translational Sciences (NCATS)
AmpC inh detg: inhibitors of E. coli AmpC beta-lactamase with detergent; AmpC hydrolysis of nitrocefin, absorbance 480 nm, 0.01% Triton; Potency, µM (doses to about 114 µM), most hits filed as inhibitors; 370,000 tested, 0.041% active; AID 485294; further: nearly all actives have a fitted effect of over 25% in size
Target sequence (P00811 whole entry, looked up): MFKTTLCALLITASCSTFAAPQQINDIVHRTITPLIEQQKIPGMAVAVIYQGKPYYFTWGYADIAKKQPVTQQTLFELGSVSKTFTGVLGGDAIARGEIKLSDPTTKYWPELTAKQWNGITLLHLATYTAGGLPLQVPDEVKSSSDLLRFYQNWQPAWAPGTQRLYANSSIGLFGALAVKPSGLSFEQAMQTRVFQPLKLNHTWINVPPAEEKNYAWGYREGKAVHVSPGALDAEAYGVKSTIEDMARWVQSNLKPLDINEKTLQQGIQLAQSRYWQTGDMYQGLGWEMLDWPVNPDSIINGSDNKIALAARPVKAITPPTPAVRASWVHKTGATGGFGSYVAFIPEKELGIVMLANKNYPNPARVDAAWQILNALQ
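AmpC (5.3 nM in the dispensed reagent) in 20 mM phosphate pH 7.0 with 0.01% (detergent screen) or 0.0001% Triton X-100 was preincubated with compounds for 15 min at room temperature. Nitrocefin was then added from an 800 uM solution, and hydrolysis was followed at 480 nm.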
AMA1 RON2 block: disrupts binding of P. falciparum AMA1 to RON2; AlphaScreen AMA1-biotinylated RON2 peptide binding; Potency, µM (highest dose often 58.2 µM), actives largely listed as inhibitors; 360,000 tested, 0.2% active; AID 720542; further: nearly all actives have a fitted effect of over 45% in size
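AMA1 (3D7) with his tag at 25 nM final met compounds first, then biotinylated RON2 peptide at 25 nM; detection used donor plus acceptor beads, 10 µg/mL apiece, read by AlphaScreen after 30 min at room temperature.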
SARS PLP yeast: blocks SARS-CoV papain-like protease in a yeast assay; S. cerevisiae expressing SARS-CoV PLpro, growth rescue; Potency, µM (titrated, usually from 32.9 µM), usual class: activators; 330,000 tested, 0.19% active; AID 485353; calls by dose curve; further: nearly all actives have a fitted effect of over 55% in size
Cycloheximide cs: counter-screen hit for Shiga toxin inhibitors, cycloheximide; cell reporter, cycloheximide protein synthesis inhibition counterscreen; max response, %; 300,000 tested, 12% active; AID 2314; in the data active means max response mostly above about 13%, no sharp cut-off; inactive means mostly below about 14%; further: read at 38.3 µM for the half of the compounds with a filed dose
Shiga toxin inh: inhibitors of Shiga toxin in Vero cells; Vero cells, Shiga toxin protein synthesis inhibition reporter; inhibition, % at 38.7 µM; 290,000 tested, 9.2% active; AID 2315; in the data active means inhibition mostly above about 28%, no sharp cut-off; inactive means mostly below about 43%
AmpC inh no detg: AmpC beta-lactamase inhibition without detergent | P00811 | 330,000 tested, 0.52% active | AmpC nitrocefin hydrolysis, absorbance 480 nm, 0.0001% Triton | Potency, µM (titrated, usually from 57.1 µM), hits mostly inhibitors | AID 485341; further: nearly all actives have a fitted effect of over 20% in size
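20 mM phosphate pH 7.0 + 0.01% (detergent screen) or 0.0001% Triton X-100; 5.3 nM AmpC reagent; cpd preinc 15 min RT; nitrocefin (800 uM stock) to start; A480 q20 s × 4 min; Activity was normalised to no-enzyme and no-compound control wells.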
Large screens that a line does not name were inactive. This is one part of a sample in which hits are shown more often than they occur. Unless noted, the call rests on the fitted dose curve; in most records, active means well fitted curve in the direction sought with a large enough effect; inconclusive means small, poorly fitted or top-dose-only effect, or another doubt; inactive means no such curve, though single readings can be large; an effect the other way counts as inactive or inconclusive.

O=C(NNC(=O)c1cnccc1C(F)(F)F)c1ccccc1	none
Cn1c(CSc2nc3ccccc3n2C)nc2ccccc21	Cycloheximide cs 19
CCn1ccc(C(=O)NC2CCCC2)n1	none
O=[N+]([O-])c1cc(Cl)ccc1Nc1ccccc1	AMA1 RON2 block 14µM
CCN(CC)c1ccc(NC(=O)Nc2ccc(C(C)=O)cc2)cc1	AmpC inh no detg 0.28µM
Cc1cc(C(c2nnnn2Cc2ccccc2)N2CCOCC2)c(C)n1-c1ccc2c(c1)OCO2 (stereo not drawn)	Cycloheximide cs 18, Shiga toxin inh 42
Cc1nc2cc(-c3ccccc3)[nH]n2c(=O)c1C	Cycloheximide cs 34, Shiga toxin inh 63
COc1ccccc1C/C(N)=N/OC(=O)/C=C/c1ccccc1	Cycloheximide cs 22, Shiga toxin inh 53
CCC(Oc1ccccc1)C(=O)N(CC)CC(=O)NCc1ccc(F)cc1 (stereo not drawn)	none (no result: Cycloheximide cs, Shiga toxin inh)
O=C(Cc1ccc([N+](=O)[O-])cc1)N/N=C/c1cccnc1	none (no result: AmpC inh detg, SARS PLP yeast, Cycloheximide cs, Shiga toxin inh, AmpC inh no detg)
N#C/C(=C\c1ccc(Sc2ccccc2)o1)c1nc2ccccc2[nH]1	Cycloheximide cs 41, Shiga toxin inh 127
NC(N)=Nc1nc2ccc([N+](=O)[O-])cc2[nH]1	Cycloheximide cs 9.4
O=C(Cc1cccc(Cl)c1)Nc1ccc(Br)cc1	Cycloheximide cs 16.9
COc1cc(SC)ccc1C(=O)Nc1ccccc1C#N	AmpC inh detg inconclusive, Cycloheximide cs 37.0, Shiga toxin inh 91.3
O=C(CCCN1C(=O)/C(=C\c2ccco2)SC1=S)Nc1ccc2ccccc2c1	none
COc1ccc(NC(=O)COc2ccc(C)cc2)c([N+](=O)[O-])c1	Cycloheximide cs 44, Shiga toxin inh 86
COc1ccc(CNC(=O)C(=O)NC2CCC(C)CC2)cc1 (stereo not drawn)	none
CC(=O)c1ccc(N2CCN(C(=O)c3ccco3)CC2)c(F)c1	Cycloheximide cs 48, Shiga toxin inh 59
CC1Oc2ccccc2N(CC(=O)NCc2cccs2)C1=O (stereo not drawn)	Cycloheximide cs 19, Shiga toxin inh 31
Cc1cnc(NC(=O)c2cncc(Br)c2)s1	Cycloheximide cs 30, Shiga toxin inh 53
O=C(Nn1cnc2ccccc2c1=O)c1ccc(Br)cc1	Cycloheximide cs 41, Shiga toxin inh 90
COc1ccccc1NC(=O)CCSc1nc(C)cc(C)n1	none
O=C(N1CCN(Cc2ccc3c(c2)OCO3)CC1)C(Cl)(Cl)Cl	Cycloheximide cs 17, Shiga toxin inh 67
CCOc1ccc(NC(=O)COC(=O)C2(C)CC2(Cl)Cl)c([N+](=O)[O-])c1 (stereo not drawn)	AMA1 RON2 block inconclusive, Cycloheximide cs 18, Shiga toxin inh 45
Cc1ccc(-n2ncc3c(=O)n(CC#N)cnc32)cc1C	Cycloheximide cs 65
CCOc1ccccc1C=Nc1ccccc1C(=O)Nc1ccccc1	Cycloheximide cs 16.1, Shiga toxin inh 68.4
N#C/C(=C\c1ccc(N2CCCCC2)c([N+](=O)[O-])c1)c1nn(-c2ccccc2)c(N)c1C#N	none
O=C(c1cc2c(=O)oc3ccccc3c2s1)N1CCOCC1	Cycloheximide cs 31
COc1cccc(OCC(O)CN2CCN(c3ccc(F)cc3)CC2)c1 (stereo not drawn)	none
Cc1ccc(C(=O)Nc2ccc(-c3csc(C)n3)cc2)cc1	Cycloheximide cs 35, Shiga toxin inh 118
CCOc1cc(OCC)cc(C(=O)Nc2cccc(C(C)=O)c2)c1	none
CC(C)CC(=O)Nc1ccc2oc(-c3cccnc3)nc2c1	AmpC inh detg inconclusive, Cycloheximide cs 26
CCC(=O)N1CC2(CC(c3cccc(NC(=O)CC(c4ccccc4)c4ccccc4)c3)=NO2)C[C@H]1C(N)=O (stereo partly drawn)	none
O=C(NCCNCCO)C1(C(F)(F)F)CC(CCc2ccccc2)CCCO1 (stereo not drawn)	none (no result: AmpC inh detg, AMA1 RON2 block, SARS PLP yeast, AmpC inh no detg)
O=C(NCc1ccc2c(c1)CCN2C(=O)c1ccncc1)c1ccccc1Br	none (no result: AMA1 RON2 block, SARS PLP yeast, Cycloheximide cs, Shiga toxin inh, AmpC inh no detg)
Cc1c(C(=O)OC(C)C)[nH]c2c1C(=O)CC(C)(C)C2	AmpC inh detg inconclusive, Cycloheximide cs 11
Cc1cccc(C2NC(=O)c3c(sc4c3CCN(C)C4)N2)c1O (stereo not drawn)	none (no result: AMA1 RON2 block, SARS PLP yeast, Cycloheximide cs, Shiga toxin inh, AmpC inh no detg)
CCOC(=O)[C@]12CCC=C1N(Cc1ccccc1)C(=O)[C@H](CC(=O)NCC1CCCCC1)C2	none (no result: AmpC inh detg, SARS PLP yeast, Cycloheximide cs, Shiga toxin inh, AmpC inh no detg)
COc1cccc(C(=O)COc2cccc(NC(=O)c3ccco3)c2)c1	none
Cc1ccc([N+](=O)[O-])c(OCCN2CCc3ccccc3C2)c1	Cycloheximide cs 16
CCOC(=O)c1c(C)[nH]c(C(=O)N/N=C\c2ccccc2Cl)c1C	Cycloheximide cs 20
Cc1ccc(CNC(=O)c2cc3sc(Cl)cc3n2C)cc1	none (no result: AMA1 RON2 block, SARS PLP yeast, Cycloheximide cs, Shiga toxin inh, AmpC inh no detg)
O=C(N/N=C/c1ccc(-c2ccccc2[N+](=O)[O-])o1)[C@H]1C[C@@H]1c1ccccc1	AmpC inh detg inconclusive, Cycloheximide cs 31, Shiga toxin inh active
CCOC(=O)C1(Cc2cccc(Cl)c2)CCCN(C(=O)CCN2CCCC2=O)C1 (stereo not drawn)	SARS PLP yeast inconclusive, Cycloheximide cs 24.7 (no result: AMA1 RON2 block)
NC(=O)c1cc([N+](=O)[O-])ccc1NCCc1ccccc1	AmpC inh detg inconclusive, Cycloheximide cs active
CCC(CC)C(=O)NCCc1cc2ccc(C)cc2[nH]c1=O	AmpC inh detg inconclusive
COc1ccccc1CNC(=O)CN(c1ccc(C)cc1)S(=O)(=O)c1c(C)n[nH]c1C	none
CCOc1cc(Cl)c(NC(=O)c2ccco2)cc1OCC	none
Cc1ccc(NC(=O)CSc2ncccc2C(=O)Oc2ccccc2Cl)cc1Cl	none (no result: AMA1 RON2 block, SARS PLP yeast, Cycloheximide cs, Shiga toxin inh, AmpC inh no detg)
CC(Nc1nc2ccccc2n2cnnc12)c1ccccc1 (stereo not drawn)	Cycloheximide cs 20, Shiga toxin inh 35
CC1CC(C)CN(C(=O)c2ccc(C#N)cc2)C1 (stereo not drawn)	none
O=C(NNC(=O)c1ccccc1Cl)c1cccnc1	none
O=C(O)c1ccc(N/N=C/c2cc3cc4c(cc3nc2Cl)OCCO4)cc1	Cycloheximide cs 11.7
Cc1ccc(NC(=O)NCc2cccn2C)cc1C	Cycloheximide cs 18, Shiga toxin inh 59
O=C(CCN1CCOCC1)Nc1ccc2c(c1)CCC2	AmpC inh detg inconclusive
C(=C\N1CCCCCC1)/c1nnnn1-c1ccc(-c2ccccc2)cc1	AmpC inh no detg inconclusive
CC1=CCn2c(=O)c3ccccc3c(=O)n2C1	AmpC inh detg inconclusive
